According to PubChem BioAssay AID1159580 (chemical genetic matrix, 2015):
Values joined by “and” are separate entries in the source; they are usually repeats but may differ in a detail not shown here. Equal entries are not always repeated. Out of some 5,500 compounds screened, about 2,000 (36%) were called active. Not shown: some 18% with an inconclusive outcome. Cut-off read from the data, not from the text of the source: active = normalized growth mostly below about 0.91 (no sharp cut-off); inconclusive = no clear call, values can overlap the other calls; inactive = mostly above about 0.92. The list shows a part of the results.

Assay: chemical genetic growth profiling, strain panel (AID 1159580);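 note: tested at 20 µM; growth read once vehicle control cultures reached saturation at 30 °C; 1 = growth at the plate median or of vehicle wells; lower values mean less growth of the strain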
Details: S. cerevisiae deletion strains, growth OD

Measured: normalized growth

CC(C)C1CCC(C(=O)N[C@@H](Cc2ccccc2)C(=O)O)CC1 (some centres not stated)
inactive: locus YAL013W, strain DEP1, active compounds read low 0.994 | locus YAL021C, strain ccr4, active compounds read low 0.97 | locus YAL026C, strain drs2, active compounds read low 0.978 | locus YAL030W, strain snc1, active compounds read low 0.975 | locus YBL061C, strain skt5, active compounds read low 0.973 | locus YBR009C, strain hhf1, active compounds read low 0.983 | locus YBR021W, strain FUR4, active compounds read low 0.969 | locus YBR023C, strain chs3, active compounds read low 0.973 | locus YBR171W, strain sec66, active compounds read low 0.962 | locus YBR229C, strain ROT2, active compounds read low 1.01 | locus YBR231C, strain swc5, active compounds read low 0.956 | locus YBR279W, strain paf1, active compounds read low 0.973 | locus YCL011C, strain gbp2, active compounds read low 0.976 | locus YCL016C, strain dcc1, active compounds read low 0.967 | locus YCL029C, strain bik1, active compounds read low 1.02 | locus YCL061C, strain MRC1, active compounds read low 0.972 | locus YCL069W, strain vba3, active compounds read low 0.979 | locus YCR088W, strain abp1, active compounds read low 0.971 | locus YDL005C, strain med2, active compounds read low 0.974 | locus YDL035C, strain GPR1, active compounds read low 0.982 | locus YDL040C, strain nat1, active compounds read low 0.974 | locus YDL074C, strain BRE1, active compounds read low 0.987 | locus YDL101C, strain DUN1, active compounds read low 1 | locus YDL134C, strain PPH21, active compounds read low 1.01 | locus YDL185W, strain tfp1, active compounds read low 1.02 | locus YDL192W, strain arf1, active compounds read low 1.01 | locus YDR001C, strain nth1, active compounds read low 0.972 | locus YDR069C, strain doa4, active compounds read low 0.986 | locus YDR101C, strain arx1, active compounds read low 1.02 | locus YDR137W, strain rgp1, active compounds read low 0.96 | locus YDR150W, strain NUM1, active compounds read low 0.995 | locus YDR159W, strain sac3, active compounds read low 0.989 | locus YDR162C, strain NBP2, active compounds read low 0.987 | locus YDR195W, strain ref2 0.962 | locus YDR297W, strain sur2, active compounds read low 0.976 | locus YDR318W, strain mcm21, active compounds read low 1.01 | locus YDR334W, strain swr1, active compounds read low 0.968 | locus YDR335W, strain msn5, active compounds read low 0.974 | locus YDR388W, active compounds read low 1.01 | locus YDR392W, strain spt3, active compounds read low 0.985 | locus YDR502C, strain sam2, active compounds read low 1.01 | locus YEL003W, strain gim4, active compounds read low 0.988 | locus YEL037C, strain rad23, active compounds read low 0.971 | locus YEL061C, strain CIN8 (second series), active compounds read low 0.973 | locus YEL061C, strain CIN8, active compounds read low 0.992 | locus YER015W, strain faa2, active compounds read low 0.986 | locus YER016W, strain bim1, active compounds read low 0.98 | locus YER110C, active compounds read low 1.02 | locus YER111C, strain swi4, active compounds read low 0.98 | locus YER155C, strain BEM2 (second series), active compounds read low 0.958 | locus YER155C, strain BEM2, active compounds read low 0.928 | locus YER167W, strain BCK2, active compounds read low 0.994 | locus YFR010W, strain ubp6, active compounds read low 0.968 | locus YGL078C, strain dbp3, active compounds read low 1.01 | locus YGL086W, strain mad1, active compounds read low 1.01 | locus YGL167C, strain pmr1, active compounds read low 0.967 | locus YGL173C, strain kem1, active compounds read low 0.97 | locus YGL227W, strain vid30, active compounds read low 0.969 | locus YGL240W, strain doc1, active compounds read low 0.985 | locus YGL248W, strain PDE1, active compounds read low 1.01 | locus YGL253W, strain hxk2, active compounds read low 0.97 | locus YGR078C, strain PAC10, active compounds read low 0.984 | locus YGR135W, strain pre9, active compounds read low 1.01 | locus YGR229C, strain SMI1, active compounds read low 0.949 | locus YGR252W, strain gcn5, active compounds read low 0.994 | locus YHR013C, strain ard1, active compounds read low 0.953 | locus YHR027C, strain rpn1, active compounds read low 0.993 | locus YHR030C, strain SLT2, active compounds read low 1.01 and 0.98 | locus YHR079C, strain IRE1 (second series), active compounds read low 1.01 | locus YHR079C, strain IRE1, active compounds read low 0.986 | locus YHR094C, strain hxt1, active compounds read low 1.01 | locus YHR129C, strain ARP1, active compounds read low 1.01 | locus YHR142W, strain chs7, active compounds read low 0.965 | locus YHR200W, strain rpn10, active compounds read low 1.01 | locus YIL066C, strain RNR3, active compounds read low 0.989 | locus YIL073C, strain SPO22, active compounds read low 0.989 | locus YIL125W, strain kgd1, active compounds read low 1.01 | locus YIR030C, strain dcg1, active compounds read low 1.02 | locus YJL092W, strain hpr5, active compounds read low 0.983 | locus YJL095W, strain BCK1 (second series), active compounds read low 0.979 | locus YJL095W, strain BCK1, active compounds read low 1 and 1.02 | locus YJL115W, strain asf1, active compounds read low 0.978 | locus YJL129C, strain trk1, active compounds read low 0.963 | locus YJL134W, strain LCB3, active compounds read low 0.996 | locus YJL154C, strain vps35, active compounds read low 0.973 | locus YJL164C, strain tpk1, active compounds read low 0.992 | locus YJL166W, strain qcr8, active compounds read low 0.979 | locus YJL168C, strain set2, active compounds read low 1.01 | locus YJL187C, strain SWE1 (second series), active compounds read low 1.01 | locus YJL187C, strain SWE1, active compounds read low 0.983 | locus YJR043C, strain POL32, active compounds read low 0.99 | locus YJR066W, strain TOR1, active compounds read low 0.956
